An excerpt weighted towards active compounds, which were near 3.4% of everything screened.
Sm TGR inh = inhibitors of Schistosoma mansoni thioredoxin glutathione reductase | purified TGR, DTNB reduction, TNB absorbance 405 nm | Potency, µM (highest dose often 114 µM), without a hit: at the highest dose activity change, negative = inhibition, actives largely listed as inhibitors | 360,000 compounds, 3% hits | AID 485364; note: nearly all actives have a fitted effect of over 60% in size
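First, TGR (20 nM dispensed) and NADPH were mixed with compound. Second, a 15 min room-temperature incubation followed. Third, further NADPH and then DTNB were added to start the reaction. Finally, TNB absorbance was monitored kinetically.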
AmpC inh no detg = AmpC beta-lactamase inhibition without detergent; P00811; 330,000 compounds, 0.52% hits; AmpC nitrocefin hydrolysis, absorbance 480 nm, 0.0001% Triton; Potency, µM (doses to about 57.1 µM), for the others: at the highest dose activity change, negative = inhibition, usual class: inhibitors;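 note: plate controls were no compound for no effect and no enzyme for full effect; nearly all actives have a fitted effect of over 20% in size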
Target sequence (P00811 whole entry, looked up): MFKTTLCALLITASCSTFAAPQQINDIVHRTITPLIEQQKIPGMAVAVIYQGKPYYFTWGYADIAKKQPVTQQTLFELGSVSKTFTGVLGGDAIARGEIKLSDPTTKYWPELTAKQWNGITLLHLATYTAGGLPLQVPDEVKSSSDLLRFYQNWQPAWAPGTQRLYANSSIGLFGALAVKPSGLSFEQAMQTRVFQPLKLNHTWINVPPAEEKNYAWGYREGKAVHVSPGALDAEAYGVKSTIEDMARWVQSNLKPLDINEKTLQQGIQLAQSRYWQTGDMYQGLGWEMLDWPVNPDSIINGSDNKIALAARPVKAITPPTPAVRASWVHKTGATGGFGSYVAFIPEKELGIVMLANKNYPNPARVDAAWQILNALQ
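20 mM phosphate pH 7.0 + 0.01% (detergent screen) or 0.0001% Triton X-100; 5.3 nM AmpC reagent; cpd preinc 15 min RT; nitrocefin (800 uM stock) to start; A480 q20 s × 4 min; Activity was normalised to no-enzyme and no-compound control wells.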
Giardia FBPA inh = inhibitors of Giardia lamblia fructose-1,6-bisphosphate aldolase; 290,000 compounds, 0.71% hits; Potency, µM (top dose mostly 59.6 µM), inactives show top-dose activity, negative = inhibition, most hits filed as inhibitors; purified Giardia FBPA; note: nearly all actives have a fitted effect of over 55% in size
Target sequence (A8B2U2 whole entry, looked up): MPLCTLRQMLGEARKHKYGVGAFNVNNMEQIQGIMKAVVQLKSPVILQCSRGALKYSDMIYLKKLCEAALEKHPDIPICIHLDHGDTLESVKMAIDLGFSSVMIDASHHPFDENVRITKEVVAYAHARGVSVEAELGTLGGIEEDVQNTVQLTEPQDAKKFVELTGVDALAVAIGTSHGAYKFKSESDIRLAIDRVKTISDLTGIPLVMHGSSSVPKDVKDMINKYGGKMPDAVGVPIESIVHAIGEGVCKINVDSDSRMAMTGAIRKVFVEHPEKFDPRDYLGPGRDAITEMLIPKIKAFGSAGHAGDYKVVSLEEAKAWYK
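40 nM FBPA preincubated 10 min at RT with compound (up to 57.5 uM final), then substrate plus GAPDH/TPI/NAD/arsenate coupling and diaphorase/resazurin added. Fluorescence read after 20 min at RT, 525/598 nm.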
AmpC inh detg = AmpC beta-lactamase inhibition with detergent present. P00811. AmpC hydrolysis of nitrocefin, absorbance 480 nm, 0.01% Triton. Potency, µM (doses to about 114 µM), inactives show at the top dose activity change, negative = inhibition, actives largely listed as inhibitors. 370,000 compounds, 0.041% hits. AID 485294;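 note: 0% = no-compound wells and -100% = no-enzyme wells; nearly all actives have a fitted effect of over 25% in size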
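20 mM phosphate pH 7.0 + 0.01% (detergent screen) or 0.0001% Triton X-100; 5.3 nM AmpC reagent; cpd preinc 15 min RT; nitrocefin (800 uM stock) to start; A480 q20 s × 4 min; Activity was normalised to no-enzyme and no-compound control wells.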
RE007 growth inh = less growth of the S. pombe RE007 Vpr strain. Potency, µM (doses to about 92.2 µM), without a hit: top-dose activity change, negative = less growth, usual class: inhibitors. S. pombe RE007 Vpr strain, BacTiter-Glo ATP luminescence, 24 h. 360,000 compounds, 0.21% hits; active = well fitted falling curve with a large enough effect; inconclusive = small, poorly fitted or top-dose-only effect; inactive = no such curve, though single readings can be large or run the other way; note: nearly all actives have a fitted effect of over 50% in size
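Fission yeast strain RE007, carrying one chromosomally integrated HIV-1 vpr copy, was seeded at OD 0.01 in PMG+AL medium with 23 nL pinned compound. After 24 h at 30 °C and 99% humidity, viability was read by BacTiter-Glo luminescence.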
Active calls of the source: *; ? = inconclusive; . = no result given; [ ] = remark or other dose. Unless noted, calls come from the whole dose curve; as a rule, active = well fitted curve in the direction sought with a large enough effect; inconclusive = small, poorly fitted or top-dose-only effect, or another doubt; inactive = no such curve, though single readings can be large; an effect the other way counts as inactive or inconclusive. Unless noted, % is set by controls: 0 for no effect and ±100 for the full control effect; potency is the fitted concentration of half-maximal effect.

SMILES	Sm TGR inh	AmpC inh no detg	Giardia FBPA inh	AmpC inh detg	RE007 growth inh
O=C(COC(=O)CCSc1ccccc1Cl)NCc1ccco1	40µM*	-5%[2.29 µM]	3%	-4%	7%
CCOc1ccc(S(=O)(=O)NCC(c2ccc(N(C)C)cc2)N2CCc3ccccc32)cc1 (centres undefined)	0%	.	.	-1%	.
CC(/C=N/NC(=O)CN1CCN(Cc2ccc(Cl)cc2)CC1)=C\c1ccco1	79µM*	116%	-29%	-1%	15%
N#CCSc1n[nH]c2nc3c(c(=O)n12)C1(CCCC1)Cc1ccccc1-3	-2%	-47%	?	?	10%
Cc1ccc(NC2=C(Cl)C(=O)OC2NC(=O)c2ccccc2)cc1 (centres undefined)	-8%	-36%	4%	-11%	-8%
COC(=O)N1C(=O)[C@](c2ccc(Cl)cc2)(C(C)C)N1C(=O)OC	10µM*	37%	2%	-20%	-5%
O=C(Nc1ccc(N2CCOCC2)cc1)Nc1ccc2nc(-c3ccco3)c(-c3ccco3)nc2c1	4.5µM*	121%	?	-9%	-8%
O=C(/C=C/c1ccco1)NC(=S)Nc1ccc(C(=O)O)cc1	7.1µM*	-13%	?	-11%	-5%
O=C(Nc1cccc(C(F)(F)F)c1)c1ccc2snnc2c1	?	.	.	16%	.
CCN1C(=O)/C(=C2/C(=O)N3c4c(cc(OC(C)=O)cc42)C(C)=CC3(C)C)SC1=S	-10%	-18%	-8%	-7%	-4%
COc1ccc(CCNC(=O)c2ccc3nc(-c4ccco4)c(-c4ccco4)nc3c2)cc1OC	3.2µM*	77%	?	5%	-5%
O=c1oc2ccccc2c(N2CCCCC2)c1CN1CCCCC1	18µM*	-29%	3%	-4%	?
COC(=O)c1ccc(-n2c(CCC(=O)O)ccc2-c2ccc(C)cc2)cc1	28µM*	-40%	10%	1%	-9%
Cc1ccc2cc(CN(Cc3ccco3)C(=O)c3cccs3)c(=O)[nH]c2c1	40µM*	-31%	6%	-5%	1%
Cc1cc(C)c2ccc(N)nc2c1O	-13%	-28%	12%	-4%	28%
COc1ccc(C(=O)NC(=S)Nc2ccc(Cl)c(C(=O)O)c2)cc1	40µM*	-19%	6%	3%	-8%
CCn1c(SCC(N)=O)nnc1-c1ccco1	-12%	-16%	7%	-11%	-6%
CC(C)CS(=O)(=O)c1oc(-c2ccc(F)cc2)nc1S(=O)(=O)c1ccccc1	1.1µM*	.	.	-7%	.
O=C(CSc1nccc(=O)[nH]1)NC1CCCc2ccccc21 (centres undefined)	-12%	-10%	9%	-4%	-8%
O=C(CC1Sc2ncnn2C1=O)Nc1ccc(Br)cc1 (centres undefined)	1µM*	-45%	?	-16%	?
CCCN1CCN(C(=O)c2ccc(CS(=O)c3ccc(F)cc3)o2)CC1 (centres undefined)	-12%	-3%	.	4%	-22%
CCOC(=O)N1CCC(NC(=O)CS(=O)Cc2nc(-c3ccc(Cl)cc3)oc2C)CC1 (centres undefined)	40µM*	130%	.	6%	1%
C/C(CC(=O)N(C(C)C)C(C)C)=N\NC(=O)c1ccccc1Br	-3%	-15%	0%	?	7%
O=C(c1ccccc1)n1nnc2ccccc21	16µM*	.	4%	0%	2%
Cc1ccc2cccc(NC(=S)NC(=O)c3ccccc3)c2n1	-15%	-42%	-18%	2%	-9%
SMILES	Sm TGR inh	AmpC inh no detg	Giardia FBPA inh	AmpC inh detg	RE007 growth inh
COc1cccc(C(=O)NC2CCN(CC(=O)Nc3c(C)cc(C)cc3C)CC2)c1	12%	65%	2%	3%	.
COc1ccccc1NC(=O)c1nc(S(=O)(=O)Cc2ccccc2)ncc1Cl	10µM*	-29%	.	-9%	10%
CC1CCN(S(=O)(=O)c2ccc3c(c2)CCN3C(=O)Nc2cccc(Br)c2)CC1	6%	.	.	19%	.
COc1cc(C)c2c(c1C=O)Oc1c(c(C)c(O)c3c1C(O)OC3=O)OC2=O (centres undefined)	20µM*	-21%	3%	6%	11%
O=C(Nc1ncc2c(n1)CC(c1cccc(Cl)c1)CC2=O)c1ccco1 (centres undefined)	6%	52%	.	2%	22%
CCCCC(=O)Nc1ccccc1C(=O)OCc1cc(=O)n2nc(C3CCCCC3)sc2n1	1%	.	.	0%	.
C#CCOCCOCCOCCNc1nc(N2CCN(C(=O)[C@H]([C@@H](C)CC)n3cc([C@@H](N)CO)nn3)CC2)nc(N2CCN(C(=O)[C@H]([C@@H](C)CC)n3cc([C@@H](N)CC(C)C)nn3)CC2)n1	35µM*	210%	-12%	7%	-5%
N#C/C(=C\c1c(Cl)cccc1Cl)c1nc2ccccc2[nH]1	-5%	11µM*	-12%	-4%	-19%
Cc1ccc(CNC(=O)C2CCN(S(=O)(=O)c3cccs3)CC2)o1	5.6µM*	20%	4%	4%	9%
O=C(NCCCN1CCOCC1)C1CCC(=O)N1CCc1ccccc1 (centres undefined)	89µM*	-14%	3%	?	-7%
Cc1cc(C)c(S(=O)(=O)Nc2cc(C)on2)c(C)c1	5%	-13%	-8%	-12%	9%
O=[N+]([O-])c1cc(Br)c(Nc2ccccc2)c([N+](=O)[O-])c1	11µM*	-18%	2%	-8%	-9%
CC(C)(C)C(=O)NCC12C=CC(O1)C1C(=O)N(c3ccccc3)C(=O)C12 (centres undefined)	1.6µM*	-30%	-1%	?	8.9µM*
O=C(COC(=O)CSc1ccc(Br)cc1)NCc1ccco1	-20%	-9%	.	-17%	3%
COc1cc(/C=C/CN2CCN(Cc3ccc(C)o3)C(CCO)C2)ccc1O (centres undefined)	13µM*	-12%	-6%	1%	8%
COc1ccc(Sc2ccc(/C=C3\C(=O)NN(c4ccccc4)C3=O)o2)cc1	-26%	-46%	3%	?	1%
COc1ccc(/C=N/NC(=O)c2ccc(CSc3nncn3C)cc2)cc1OC	0%	-35%	0%	?	10%
Cc1cc(C(C)(C)C)oc1C(=O)N(CC(=O)NC1CCCC1)Cc1ccccc1Cl	-2%	5.6µM*	-2%	6%	5%
Cc1nc(S(=O)(=O)Cc2ccccc2)nc2c1CCC2	.	-10%	2%	-4%	11%
CCOC(=O)CNC(=O)O[C@H]1C(=O)c2ccc(OC)cc2O[C@@H]1c1ccc2c(c1)OCO2	.	.	0%	.	.
CCOc1ccccc1C1N=C(c2ccc(OC)cc2)CC(c2ccccc2O)N1 (centres undefined)	-11%	32µM*	1%	7%	5%
O=C1C=C(N2CCOCC2)C2(CCCCC2)O1	1%	138%	-1%	2%	-15%
CN(C)C(=O)COc1ccc(S(=O)(=O)c2ccc(OCC(=O)N(C)C)cc2)cc1	79µM*	-4%	0%	-1%	8%
Cc1ccc(NC(=O)CS(=O)CC(=O)NC(C)CCc2ccco2)cc1Cl (centres undefined)	-18%	-29%	4%	?	1%
COc1ccc(CCNC(=O)CNS(=O)(=O)c2ccc(N(C)C)c([N+](=O)[O-])c2)cc1OC	-6%	-1%	-1%	3%	-18%

Screens: PubChem BioAssay, National Center for Advancing Translational Sciences (NCATS)
